# Measured values from the supplement of paper PMC8371130.
# Structures can show the parent of a compound that is named as a salt.
# Test system: HL-1
# Test: relative cell viability (CellTiter-Glo) vs DMSO control (% of DMSO control); higher = more viable cells
# Conditions: oxygen condition: normoxia 72 h; 200 nM
# Procedure, shortened: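 Viability of HL-1 mouse atrial cardiomyocytes was assessed by CellTiter-Glo luminescence and normalised to vehicle-treated control cells. Cells were plated in 384-well plates at 1000 cells per well with compounds at 40, 200, 1000 or 5000 nM in 0.01% DMSO, and one day later were placed at 1% O2 for 48 h, then reoxygenated for 24 h, or kept in normoxia for the same duration.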
row,SMILES,relative cell viability
1,Cc1onc(-c2ccccc2)c1C(=O)N[C@@H]1C(=O)N2[C@@H]1SC(C)(C)[C@@H]2C(=O)O [Oxacillin sodium monohydrate],101
2,O=C(CCCCCCC(=O)Nc1ccccc1)NO [Vorinostat],101
3,CC1CCc2c(N3CCC(O)CC3)c(F)cc3c(=O)c(C(=O)O)cn1c23 (centres undefined) [Nadifloxacin],103
4,CCN(CCCc1ccccc1)CCCc1ccccc1 [Alverine Citrate],105
5,CC(=O)O[C@H]1C[C@@H]2CC[C@@H]3[C@H](CC[C@@]4(C)[C@H]3C[C@H]([N+]3(C)CCCCC3)[C@@H]4OC(C)=O)[C@@]2(C)C[C@@H]1N1CCCCC1 [Vecuronium Bromide],115
6,CNCCC(Oc1ccc(C(F)(F)F)cc1)c1ccccc1 (centres undefined) [Fluoxetine  HCl],114
7,CCCNC(C)C(=O)Nc1ccccc1C (centres undefined) [Prilocaine],92.1
8,Cc1c(N(C)C)c(=O)n(-c2ccccc2)n1C [Amidopyrine],105
9,CCCCN1CCCCC1C(=O)Nc1c(C)cccc1C (centres undefined) [Bupivacaine hydrochloride],105
10,O=C1c2c(O)ccc(O)c2C(=O)c2c(NCCNCCO)ccc(NCCNCCO)c21 [Mitoxantrone Hydrochloride],4.41
11,CO[C@H]1C[C@@H]2CC[C@@H](C)[C@@](O)(O2)C(=O)C(=O)N2CCCC[C@H]2C(=O)O[C@H]([C@H](C)C[C@@H]2CC[C@@H](OC(=O)C(C)(CO)CO)[C@H](OC)C2)CC(=O)[C@H](C)/C=C(\C)[C@@H](O)[C@@H](OC)C(=O)[C@H](C)C[C@H](C)/C=C/C=C/C=C/1C [Temsirolimus],67.5
12,C[C@@H]1C[C@H]2[C@@H]3C[C@H](F)C4=CC(=O)C=C[C@]4(C)[C@@]3(F)[C@@H](O)C[C@]2(C)[C@@]1(O)C(=O)CO [Flumethasone],95.8
13,C#C[C@]1(OC(C)=O)CC[C@H]2[C@@H]3CCC4=C[C@@H](OC(C)=O)CC[C@@H]4[C@H]3CC[C@@]21C [Ethynodiol diacetate],110
14,CS(=O)(=O)c1ccc(C2=C(c3ccccc3)C(=O)OC2)cc1 [Rofecoxib],94.4
15,NS(=O)(=O)c1cc2c(cc1Cl)N=C(CSCc1ccccc1)NS2(=O)=O [Benzthiazide],93.8
16,CC[C@H]1OC(=O)[C@H](C)[C@@H](O[C@H]2C[C@@](C)(OC)[C@@H](O)[C@H](C)O2)[C@H](C)[C@@H](O[C@@H]2O[C@H](C)C[C@H](N(C)C)[C@H]2O)[C@](C)(O)C[C@@H](C)/C(=N\OCOCCOC)[C@H](C)[C@@H](O)[C@]1(C)O [Roxithromycin],100
17,CC1=C(/C=C/C(C)=C/C=C/C(C)=C/C(=O)O)C(C)(C)CCC1 [Tretinoin],106
18,CCOC(=O)OC(C)OC1=C(C(=O)Nc2ccccn2)N(C)S(=O)(=O)c2ccccc21 (centres undefined) [Ampiroxicam],101
19,CC(O)(P(=O)(O)O)P(=O)(O)O [Etidronate],96.5
20,COC(=O)[C@H](c1ccccc1Cl)N1CCc2sccc2C1 [Clopidogrel],111
21,C[C@H](CCC(=O)O)[C@H]1CC[C@H]2[C@@H]3[C@@H](O)C[C@@H]4C[C@H](O)CC[C@]4(C)[C@H]3CC[C@]12C [Ursodiol],105
22,C[C@@H](O[C@H]1OCCN(Cc2nn(P(=O)(O)O)c(=O)[nH]2)[C@H]1c1ccc(F)cc1)c1cc(C(F)(F)F)cc(C(F)(F)F)c1 [Fosaprepitant dimeglumine],129
23,CC(=O)Oc1ccc(C(c2ccc(OC(C)=O)cc2)c2ccccn2)cc1 [Bisacodyl],115
24,Cc1cc(N)c2ccccc2[n+]1CCCCCCCCCC[n+]1c(C)cc(N)c2ccccc21 [Dequalinium chloride],107
25,CC1CNc2c(cccc2S(=O)(=O)N[C@@H](CCCNC(=N)N)C(=O)N2CC[C@@H](C)C[C@@H]2C(=O)O)C1 (some centres undefined) [Argatroban],95.6
26,CCCCNc1cc(C(=O)O)cc(S(N)(=O)=O)c1Oc1ccccc1 [Bumetanide],96.8
27,CCCCC(=O)O[C@H]1CC[C@H]2[C@@H]3CCc4cc(O)ccc4[C@H]3CC[C@]12C [Estradiol valerate],103
28,C[C@@](Cc1ccc(O)c(O)c1)(NN)C(=O)O [Carbidopa],96.4
29,O=c1[nH]cc(F)c(=O)[nH]1 [Adrucil],81.2
